# ELG1 repair inh: inhibitors of ELG1-dependent DNA repair in HEK293T cells. 330,000 compounds, 2.3% hits. HEK293T ELG1-luciferase reporter, luminescence, 16 h; DNA damage induced by 5-fluorouridine. AID 504467. Potency, µM (doses to about 46.1 µM), without a hit: at the top dose activity change, negative = inhibition, actives largely listed as inhibitors; further: potency means the concentration at half of the fitted maximal effect; nearly all actives have a fitted effect of over 55% in size
#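 In this reporter screen, reduction of luminescence relative to DMSO vehicle indicated activity. Compounds and 5-fluorouridine were added together to 2,000 cells per well, incubated for 16 hr at 37 °C, then developed with ONE-Glo.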
# HT1080NT lethal: kills 2HG-producing HT-1080-NT fibrosarcoma cells; HT-1080-NT fibrosarcoma viability, CellTiter-Glo ATP luminescence, 48 h; Potency, µM (doses to about 46.1 µM), for the others: at the top dose activity, negative = less viability, hits mostly cytotoxic; 360,000 compounds, 1.6% hits;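 further: NT is the 2HG producing partner of a matched IDH1 knockdown line; potency means the concentration at half of the fitted maximal effect; 0% = DMSO-treated cells and -100% = media-only wells without cells; nearly all actives have a fitted effect of over 55% in size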
#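 Viability of the 2HG-overproducing fibrosarcoma line after 48 hours of compound exposure at 37 degrees C was determined by luminescence with CellTiter-Glo, and concentration-effect curves were then fitted and categorized.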
# IL1B secr inh: inflammasome signaling inhibition, IL-1 beta readout; THP-1 LPS/ATP IL-1B secretion, AlphaLISA, 16 h; active compounds read low; activity change, % at 57.5 µM; 360,000 compounds, 4.7% hits; AID 743279; in the data active means activity change below about -50%; inconclusive means mostly about -30% to -49%
#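 Secreted IL-1B measured by AlphaLISA bead assay after 16 h compound exposure of THP-1 cells; compounds (final up to 57.5 uM) added 1 h before LPS (250 ng/mL) and ATP (1.25 mM) stimulation; lower signal means less secretion.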
# TDP1 cell noCPT: qHTS for Inhibitors of human tyrosyl-DNA phosphodiesterase 1 (TDP1): qHTS in cells in absence of CPT; DT40 Tdp1-/- hTDP1 cells, no CPT, ATP luminescence, 48 h; Potency, µM (series often up to 46.2 µM), inactives show at the highest dose activity change, negative = growth inhibition, actives largely listed as inhibitors; 420,000 compounds, 15% hits; AID 686978, 2013; further: potency means the concentration at half of the fitted maximal effect; nearly all actives have a fitted effect of over 55% in size
#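 Growth kinetics read by CellTiter-Glo luminescence after ≥48 hr at 37 °C. Cells: DT40 Tdp1-/- stably carrying human TDP1, 400 per well, compound exposure in the absence of CPT (DMSO vehicle).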
# HT1080 IDH1KD tx: toxicity to HT-1080 IDH1 knockdown cells (counter line); HT-1080 IDH1 knockdown viability, ATP luminescence, 48 h; Potency, µM (doses to about 46.1 µM), for inactives: at the top dose activity, negative = toxicity, actives largely listed as cytotoxic; 360,000 compounds, 2% hits; AID 686971;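 further: potency means the concentration at half of the fitted maximal effect; 0% = DMSO wells and -100% = cell-free medium wells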
#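 Knockdown cells (IDH1KD HT-1080) received compounds 2 h after plating at 750 cells/well and were kept 48 h at 37 °C in 5% FBS RPMI. A CellTiter-Glo luminescence read gave % activity for curve fitting.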
# TDP1 cell CPT: DT40-hTDP1 cell growth loss with CPT. chicken DT40 Tdp1-/-;hTDP1 cells + 20 nM CPT, ATP luminescence, 48 h. Potency, µM (highest dose often 46.2 µM), for the others: at the highest dose activity change, negative = growth inhibition, usual class: inhibitors. 420,000 compounds, 12% hits. AID 686979; further: potency means the concentration at half of the fitted maximal effect; nearly all actives have a fitted effect of over 55% in size
#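 Chicken DT40 Tdp1-/- cells stably complemented with human TDP1 were seeded at 400 cells/well in medium containing 20 nM camptothecin, exposed to pin-transferred compounds, and grown at 37 °C for at least 48 hr. Viability was read as ATP luminescence.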
# An asterisk follows results filed as active; ? = inconclusive; · = not tested or not shown; [ ] = dose if it differs, or a comment. Compounds with a hit are over-represented: about 19% of the library has one in this group of screens. Unless noted, the call rests on the fitted dose curve; in most records, active means well fitted curve in the direction sought with a large enough effect; inconclusive means small, poorly fitted or top-dose-only effect, or another doubt; inactive means no such curve, though single readings can be large; an effect the other way counts as inactive or inconclusive. Unless noted, on the % scale 0 is the no-effect control and ±100 the full control effect.
SMILES,ELG1 repair inh,HT1080NT lethal,IL1B secr inh,TDP1 cell noCPT,HT1080 IDH1KD tx,TDP1 cell CPT
Cc1ccc(C2NC(c3ccc(C)cc3)C(C)C(=O)C2C)cc1 (centres undefined),7%,5%,-7,?,3%,?
Cc1ccc(-n2ncc(C(=O)Nc3cc(Cl)ccc3Cl)c2C2CCNCC2)cc1,-25%,-1%,0,23µM*,?,23µM*
O=c1c2sc3ccccc3c2n(Cc2cccc(F)c2)c(=O)n1Cc1ccccc1,·,·,·,16µM*,·,?
COc1ccc(N(CC(=O)Nc2ccccc2F)S(=O)(=O)c2ccc(OC)c(OC)c2)cc1,-13%,9%,-3,?,-2%,?
COc1cccc(CNC(=O)c2cc(COc3c(F)cccc3F)on2)c1,1%,11%,?,-22%,19%,-9%
CCOc1cc(NC(=S)Nc2ccccc2)c(OCC)cc1NC(=O)c1ccccc1,?,1%,-1,26µM*,0%,18µM*
Cc1cccc2sc(N(CCCN(C)C)C(=O)CN3C(=O)c4ccccc4C3=O)nc12,-1%,8%,-8,?,8%,?
Cc1cccc(-n2c(SCC(=O)Nc3ccccc3Cl)nc3n[nH]c(C)c3c2=N)c1,·,·,·,21µM*,·,15µM*
Cn1cccc1C1CCCN1CC(=O)Nc1ccc(F)c(F)c1F (centres undefined),?,-11%[9.24 µM],-19,-21%,-1%,?
COc1ccc(-n2cc(-c3ccccc3)c3c(=O)[nH]cnc32)cc1,-24%,-3%,-82*,-9%,-13%,15%
CN1CCc2c(sc(NC(=O)c3ccc(S(=O)(=O)N4CCCCCC4)cc3)c2C(N)=O)C1,10%,23µM*,-96*,12µM*,21µM*,18µM*
CCN1CCc2c(C#N)c(NCc3ccccc3)nc(N(CC)CC)c2C1,9%,?,-11,18µM*,?,?
NS(=O)(=O)c1cccc(NC(=O)c2cc(=O)c3ccccc3o2)c1,?,8%,-6,-19%,12%,12%
Cc1nc(CNC(=O)c2cc(COc3ccc(F)cc3Cl)on2)cs1,-25%,-11%,?,?,-13%,?
c1ccc(CN2CCC3CC2c2c3cccc2N2CCOCC2)cc1 (centres undefined),·,0%,28,15µM*,10%,?
Nc1[nH]c(C(=O)c2ccccc2)c(-c2ccncc2)c1C(=O)NC1CC1,·,1%,-15,-16%,?,-13%
N#Cc1c2c(c(Nc3ccc(F)cc3)n3c1nc1ccccc13)CCCC2,·,-2%,11,18µM*,-24%,16µM*
Nc1nc2c(ncn2[C@@H]2O[C@H](COP(=O)(O)OP(=O)(O)O)[C@@H](O)[C@H]2O)c(=O)[nH]1,·,·,·,-15%,·,-16%
COc1ccc(S(=O)(=O)N2CCOCC2)cc1NC(=O)COC(=O)CCOc1ccc(C)cc1,0%,11%,4,-19%,4%,6%
CCc1ccc(-c2cc(C)no2)cc1S(=O)(=O)N1CCN(c2cccc(C)c2C)CC1,-18%,5%,36,?,0%,23µM*
O=C(c1cc(C(F)(F)F)cc(C(F)(F)F)c1)N1CCC2(CC1)CN(c1ccccc1)C2,·,·,·,13µM*,·,?
COc1ccc(Br)cc1CN1CCN(C(=O)c2ccc(F)cc2)CC1,-5%,-6%,0,21µM*,-10%,?
Cc1ccc(-c2nn(-c3ccccc3)cc2/C=C/C(=O)OCC(=O)NC2CC2)o1,-11%,1%,-3,?,-15%,21µM*
Cc1nc2ccccn2c1C(=O)CSc1cccc(Cl)c1,?,1%,-70*,?,-5%,?

# Assay outcomes from PubChem BioAssay.
